Measured values taken from PubChem BioAssay (NCI).
The panel holds about 83,000 compounds, 20% with a hit somewhere; the sample as a whole holds those more often.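 How to read the values: 0–100, growth inhibition (40 = 60% inhibited); 0, no net growth; -100 to 0, cell death (-40 = 40% of starting cells died; -100 = all dead).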 Unmarked numbers belong to inactive results. Calls of active or inactive are those of the source. Rule for the calls: active = growth percent below 10; inactive = the rest.

Key:
Assay in all cases: NCI-60 one-dose screen, 48 h (100 = growth as untreated, 0 = no growth, -100 = all killed)
Conditions in all cases: 10 µM unless noted
[1] = test system: HCT-15 colon
[2] = test system: HT29 colon
[3] = test system: SNB-75 CNS
[4] = test system: SNB-19 CNS
[5] = test system: U251 CNS
[6] = test system: PC-3 prostate
[7] = test system: SK-MEL-5 melanoma
[8] = test system: UACC-62 melanoma
[9] = test system: LOX IMVI melanoma
[10] = test system: SK-MEL-28 melanoma

Row | SMILES | growth [1] | growth [2] | growth [3] | growth [4] | growth [5] | growth [6] | growth [7] | growth [8] | growth [9] | growth [10]
1 | Cc1ccccc1NC(=O)Nc1nc2ccc([N+](=O)[O-])cc2s1 | 12.1% | 5.11% (active) | 6.72% (active) | 14.1% | 3.34% (active) | 2.79% (active) | -47.2% (active) | 11.6% | 12.1% | 16.6%
2 | O=C1[C@@H]2Cc3c([nH]c4ccccc34)[C@@H](c3ccc(Cl)cc3)N2C(=O)CN1C1CCN(Cc2ccccc2)CC1 | 34.1% | -28.4% (active) | 29% | 50.5% | 34.7% | 21.4% | 54.2% | 62.3% | -15% (active) | 88.1%
3 | CN1CCN(CC#CCn2c3c(c4ccccc42)C[C@]2(C)[C@H]4CC=C5[C@@H]6CC(C)(C)CC[C@]6(C(=O)N6CCOCC6)CC[C@@]5(C)[C@]4(C)CC[C@H]2C3(C)C)CC1 | 28.4% | 12.3% | 88.9% | 83% | 43.4% | 56.7% | 95.7% | 103% | -46.1% (active) | 92.1%
4 | C=C(C)[C@@H]1CC[C@]2(COCCCNCCCN)CC[C@]3(C)[C@H](CC[C@@H]4[C@@]5(C)CC[C@H](O)C(C)(C)[C@@H]5CC[C@]43C)[C@@H]12 | -78% (active) | -62.6% (active) | -86.6% (active) | -91% (active) | -73.4% (active) | -74.4% (active) | -63.5% (active) | -89.6% (active) | -80.7% (active) | -92.8% (active)
5 | O=C1C(N2CCN(c3ccccc3)CC2)=C(Cl)C(=O)c2ncccc21 | 20.3% | 106% | 83.7% | 81.5% | 79.5% | 71.9% | 95.1% | 61.8% | 10.4% | 83%
6 | C[C@@H]1OCC2(CCN(c3cnc(C(=O)Nc4cc(F)cc5cccnc45)cn3)CC2)[C@@H]1N | 20.9% | 32.4% | 65.1% | 78.1% | 75.3% | 55.7% | 94.4% | 54% | 44.5% | 70%
7 | O=S(=O)(NCCCNc1nccc(-c2[nH]c(-c3ccccc3)nc2-c2ccc(F)c(O)c2)n1)c1cccc2ccccc12 | 39.4% | 101% | 75.4% | 76.5% | 50.5% | 52.8% | 34.1% | 26.3% | 31.9% | 54.3%
8 | O=C(Nc1cc(C(F)(F)F)cc(C(F)(F)F)c1)Nc1ccc2oc(=O)ccc2c1 | 10.5% | 10.5% | 15.1% | 13.6% | 14.6% | 3.96% (active) | -90.6% (active) | 14% | -43.1% (active) | 34.8%
9 | NS(=O)(=O)c1nnc(/N=C/c2c(O)[nH]c3ccccc23)s1 | 102% | 105% | 81.2% | 105% | 99.9% | 89.3% | 98.5% | 97% | 100% | 114%
10 | Cc1ccsc1[C@H]1c2[nH]c3ccccc3c2C[C@H]2C(=O)N(CCCCCCC(=O)NO)CC(=O)N12 | 99.1% | 87.3% | 51.8% | 81.1% | 83.8% | 78.6% | 83.4% | 57.9% | -71.9% (active) | 73.7%
11 | CC[C@H](CC[C@@H](C)[C@H]1CC[C@H]2[C@@H]3CC(=O)C4=CC(=O)/C(=C/c5ccc([N+](=O)[O-])cc5)C[C@]4(C)[C@H]3CC[C@]12C)C(C)C | 96.9% | 104% | 96.1% | 102% | 100% | 94.8% | 96.7% | 90.2% | 107% | 104%
12 | COc1ccc(-c2nc(C#N)c(N3CCC(S(=O)(=O)N4CCOCC4)CC3)o2)cc1 | 105% | 101% | 103% | 96.9% | 104% | 98.2% | 97.1% | 96.3% | 100% | 99%
13 | CCOC(=O)c1ccc(NC2=C(Cl)C(=O)c3nc(C)ccc3C2=O)cc1 | -48.5% (active) | 71.5% | 70.1% | 68.1% | 63.8% | 48% | 63.6% | 55.5% | 0.747% (active) | 55.2%
14 | CN1CCN(c2ccc(Nc3nc(NCCNC(=O)c4ccc(F)cc4)c4sccc4n3)cc2)CC1 | 28.2% | 32% | 91.5% | 91.8% | 37% | 72.2% | 25.2% | 33.8% | 8.7% (active) | -8.89% (active)
15 | CN1CC[C@@H]2[C@@]3(C)CC[C@H](O)C(C)(C)[C@@H]3CC[C@@]2(C)[C@]2(C)CC[C@@]3(CO)CCC(C)(C)C[C@@H]3C12 (stereo not given in full) | 72.7% | 40.3% | 87.7% | 94.5% | 73.9% | 79.6% | 95.6% | 93% | 84.8% | 88%
16 | CCCCCCOC(=O)c1cc(-c2ccc(F)cc2)nc2ccccc12 | 94.8% | 96.3% | 69.9% | 92.6% | 101% | 94.2% | 99.7% | 79% | 91.3% | 107%
17 | COCCOc1ccc2ncc(C#Cc3cncc(C(=O)Nc4ccc(CN5CCN(C)CC5)c(C(F)(F)F)c4)c3)n2n1 | 0.122% (active) | 15.6% | 4.29% (active) | 18.1% | 37.9% | 35% | 67.4% | 31.5% | -88.9% (active) | -49.4% (active)
18 | O=C(Nc1ccc(N2CCOCC2)cc1)Nc1ccc2c(ccn2C(=O)c2cccc(F)c2)c1 | 78.6% | 76% | 12.3% | 46.9% | 41.5% | 49.3% | 69.4% | 42.3% | 23% | 59.2%
